Assay outcomes: PubChem, Broad Institute
Compounds with a hit are over-represented: about 0.89% of the library has one in this group of screens.
BJeLR viab HTS: BJeLR cell viability loss, primary screen, luminescence, CellTiterGlo ATP | viability loss activity score, % (concentration not given with the values) | hit rate 0.64% among 30,000 | BJeLR fibroblasts viability, 48 h; HRASV12, hTERT and SV40 LT/ST transformed | AID 2275, 2010; in the data active = viability loss activity score above about 50%;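 also: higher score means fewer live cells and less ATP luminescence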
A1 inh: inducers of caspase activity in MEF A1-2A-BIM cells, primary screen, A1 inhibitor project, cell-based, CaspaseGlo luminescence | caspase-Glo luminescence, 3 h; percent of clofoctol signal, DMSO as zero | caspase activation, % (test concentration not listed) | hit rate 0.51% among 21,000 | AID 2241, 2010;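 active = most replicate scores above 10, or exactly half above 10 with mean activity above 10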;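 also: effector caspase 3 and 7 activity cleaving a DEVD luciferin substrate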
* marks the source's active call; other numbers are inactive results.

What do the screens show for `C[C@H]1OC(O[C@H]2[C@@H](O)CC(O[C@H]3[C@@H](O)C[C@H](O[C@H]4CC[C@]5(C)C6CC[C@]7(C)[C@@H](C8=CC(=O)OC8)[C@@H](O)C[C@]7(O)[C@@H]6CC[C@@H]5C4)O[C@@H]3C)O[C@@H]2C)C[C@H](O)C1O` (stereo partly specified)?
BJeLR viab HTS: 98*; A1 inh: 0

What do the screens show for `C/C1=C/C(=O)O[C@@H]2C[C@@H](CC[C@H](C)/C=C\CC1)O[C@@](O)([C@@H]1CSC(=O)N1)C2`?
BJeLR viab HTS: 41; A1 inh: 23*

Results for O=[P+](c1ccccc1)c1ccccc1 ?
BJeLR viab HTS: -9; A1 inh: 0

How did Cc1[nH]c2ccccc2c1CCNCC(C)(C)C do in these assays?
BJeLR viab HTS: -7; A1 inh: 0

How did C[C@@H]1O[C@@H](O[C@@H]2C=C3CCC4C(CC[C@]5(C)[C@@H](c6ccc(=O)oc6)CC[C@]45O)[C@@]3(C)CC2)[C@H](O)[C@H](O)[C@H]1O (stereo partly specified) do in these assays?
BJeLR viab HTS: 121*; A1 inh: 1

What do the screens show for `CC[C@@H]1/C=C\C=C\C[C@H](C)C(O)[C@](C)(O)C(=O)[C@H](C)C(O)[C@H](C)C(=O)[C@H](C)[C@@H](O)[C@H](C)/C=C/C(=O)O[C@H]2[C@@H](C)[C@@H](CC1)O[C@@]1(CC[C@@H](C)[C@@H](C[C@H](C)O)O1)[C@@H]2C` (stereo partly specified)?
BJeLR viab HTS: -16; A1 inh: -1

How did CC(C)Sc1nnc(OC(=O)N(C)C)n1-c1cccc(C(F)(F)F)c1 do in these assays?
BJeLR viab HTS: -6; A1 inh: 0

How did CO[C@H]1[C@H](O)[C@@H](O[C@H]2CC[C@]3(C=O)C4CC[C@]5(C)[C@@H](C6=CC(=O)OC6)CC[C@]5(O)C4CC[C@@H]3C2)O[C@@H](C)[C@@H]1O (stereo partly specified) do in these assays?
BJeLR viab HTS: 133*; A1 inh: 0

Results for C/C=C(/C)C(=O)O[C@H]1C(C)=C2[C@H]([C@@H]1OC(=O)CCCCC)[C@@](C)(OC(C)=O)C[C@H](OC(=O)CCC)[C@@]1(O)[C@H]2OC(=O)[C@@]1(C)O ?
BJeLR viab HTS: 26; A1 inh: 2

What do the screens show for `CCCC12CNCC(C)(CNC1)C2=O`?
BJeLR viab HTS: -1; A1 inh: 0

How did C/C=C\C(C)=C\[C@H](C)C(=O)C[C@H](O)CC1CC(=O)NC(=O)C1 do in these assays?
BJeLR viab HTS: -1; A1 inh: 2

How did COC1CC(OC2CCC3(C)C(CCC4C3CCC3(C)C(C5=CC(=O)OC5)C(OC(C)=O)CC43O)C2)OC(C)C1OC1OC(COC2OC(CO)C(O)C(O)C2O)C(O)C(O)C1O (stereo unspecified) do in these assays?
BJeLR viab HTS: 96*; A1 inh: 0

Results for C[C@@H]1C[C@@H]([C@H](O)CC2CC(=O)NC(=O)C2)C(=O)[C@@H](C)C1 ?
BJeLR viab HTS: 61*; A1 inh: 5

Results for Cc1ccccc1OCCCn1cc(C(=O)C(C)(C)C)c2ccccc21 ?
BJeLR viab HTS: 4

What do the screens show for `Cc1ccc(NC(=O)c2cccc(OC(=O)N(C)c3ccccc3)c2)cc1C`?
BJeLR viab HTS: 0; A1 inh: -2

Results for CC(C)N(C(=O)SCC(Cl)=C(Cl)Cl)C(C)C ?
BJeLR viab HTS: 11; A1 inh: 1

How did CCN(CC)C(=O)c1ccc2c(c1)C1C3CCC(C3)C1C(c1ccccc1)N2 (stereo unspecified) do in these assays?
BJeLR viab HTS: 1; A1 inh: 0

Results for C=CC(C)(C)[C@]12C=C(OC)C(=O)N3/C(=C/c4cnc[nH]4)C(=O)N[C@@]31N(OC)c1ccccc12 ?
BJeLR viab HTS: 0; A1 inh: 0

What do the screens show for `COc1cccc(OC)c1C1=NCC(=O)Nc2c1oc1ccc(Br)cc21`?
BJeLR viab HTS: 55*; A1 inh: 3

What do the screens show for `C=CCC1(NCCc2ccccc2)CCCCC1`?
BJeLR viab HTS: -5; A1 inh: 0

How did CNc1ccccc1C(=O)O do in these assays?
BJeLR viab HTS: -7; A1 inh: 0

Results for O=C(CC[N+](=O)[O-])OC[C@H]1O[C@@H](O)[C@H](OC(=O)CC[N+](=O)[O-])[C@@H](OC(=O)CC[N+](=O)[O-])[C@@H]1OC(=O)CC[N+](=O)[O-] ?
BJeLR viab HTS: 2; A1 inh: -1

Results for O=C(O)C1C2CC3CC(C2)CC1(n1ncc(N2CCOCC2)c(Cl)c1=O)C3 (stereo unspecified) ?
BJeLR viab HTS: 0; A1 inh: 0

How did Cc1ccc2[nH]cc(CC(C)N)c2c1 (stereo unspecified) do in these assays?
BJeLR viab HTS: 5; A1 inh: 0

Results for COc1cc2c(cc1O)C1Cc3ccc(OC)c(O)c3CN1CC2 (stereo unspecified) ?
BJeLR viab HTS: 5; A1 inh: 0

Results for CN(C(=O)c1ccc(Cl)cc1)c1ccc(Cl)cc1C(=O)c1ccccc1 ?
BJeLR viab HTS: 2; A1 inh: 0

Results for C/C(CC(c1ccccc1)c1c(O)c2ccccc2oc1=O)=N/O (stereo unspecified) ?
BJeLR viab HTS: 3; A1 inh: 0

Results for CCC1(CC)OC(c2cccnc2)Nc2ccccc21 (stereo unspecified) ?
BJeLR viab HTS: 0; A1 inh: 1

What do the screens show for `Cc1ccccc1CN1CCN(C(C)C)CC1`?
BJeLR viab HTS: -3; A1 inh: 0

Results for CO[C@H]1C[C@H](OC2CCC3(C)C4CCC5(C)C(C6=CC(=O)OC6)CC(OC(C)=O)C5(O)C4CC[C@H]3C2)O[C@@H](C)[C@@H]1O (stereo partly specified) ?
BJeLR viab HTS: 99*; A1 inh: 0

Results for CO[C@H]1[C@H](O)[C@H](O[C@H]2CC[C@]3(C)C4CC[C@]5(C)[C@H](C6=CC(=O)OC6)CC[C@]5(O)C4CC[C@@H]3C2)O[C@@H](C)[C@@H]1O (stereo partly specified) ?
BJeLR viab HTS: 116*; A1 inh: 0

Results for CCC(C)[C@H]1O[C@]2(C=C[C@@H]1C)C[C@@H]1C[C@@H](C/C=C(\C)[C@@H](OC3C[C@H](OC)C(O[C@H]4C[C@H](OC)[C@@H](O)[C@H](C)O4)[C@H](C)O3)[C@@H](C)/C=C/C=C3\CO[C@@H]4[C@H](O)C(C)=C[C@@H](C(=O)O1)[C@]34O)O2 (stereo partly specified) ?
BJeLR viab HTS: -4; A1 inh: 0

What do the screens show for `O=C1c2ccccc2-c2cccc3cccc1c23`?
BJeLR viab HTS: 74*; A1 inh: 0

How did C[CH2][Hg][S]c1ccccc1C(=O)O do in these assays?
BJeLR viab HTS: 142*; A1 inh: 2

How did N#CC1(P(=S)(c2ccccc2)c2ccccc2)CCCC1 do in these assays?
BJeLR viab HTS: -1; A1 inh: -2

How did C[C@@H]1O[C@@H](O[C@H]2[C@H](O)[C@@H](O)[C@H](O[C@@H]3C=C4CC[C@@H]5C(CC[C@]6(C)[C@@H](c7ccc(=O)oc7)CC[C@]56O)[C@@]4(C)CC3)O[C@@H]2CO)[C@H](O)[C@H](O)[C@H]1O (stereo partly specified) do in these assays?
BJeLR viab HTS: 125*; A1 inh: 2

What do the screens show for `Cc1nc(-c2ccccc2)nc(OC(=O)N(C)C)c1Oc1cccc(C(F)(F)F)c1`?
BJeLR viab HTS: 3; A1 inh: 0

What do the screens show for `N#CC(c1ccccc1)c1ccccc1`?
BJeLR viab HTS: -6; A1 inh: 0

What do the screens show for `CC(=O)NCC1CCCN2CCCCC12` (stereo unspecified)?
BJeLR viab HTS: 3; A1 inh: 1

How did CCn1cnc2c(Nc3cccc(Cl)c3)nc(N[C@@H]3CCCC[C@@H]3N)nc21 do in these assays?
BJeLR viab HTS: 57*; A1 inh: 26*

Results for CC(Cc1c[nH]c2ccccc12)N(Cc1ccccc1)Cc1ccccc1 (stereo unspecified) ?
BJeLR viab HTS: 3
